Compound activity (PubChem BioAssay)
Shiga inhibitor – Shiga toxin inhibition. inhibition, % at 38.7 µM. AID 2315. hit rate 9.2% among 290,000. Vero cells, Shiga toxin protein synthesis inhibition reporter; in the data active means inhibition mostly above about 28%, no sharp cut-off; inactive means mostly below about 43%; further: 0% is about no effect
HCV inh – HCV inhibition. Huh7.5.1 HCVcc-Cre infection, luciferase reporter, 44 h. Potency, µM (doses to about 41.8 µM), for inactives: at the top dose activity change, negative = inhibition, usual class: inhibitors. hit rate 3.4% among 340,000; further: potency means the concentration at half of the fitted maximal effect; on the % scale 0 is the no-effect control and ±100 the full control effect
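Antiviral activity was scored by luciferase reporter output from cells infected with HCVcc-Cre (~0.5 moi) in presence of compound, 44 h infection period, cells seeded 1,000/well 4 h prior.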
Pf growth 48h – inhibits P. falciparum growth in the first generation, 48 h | Potency, µM (doses to about 28.7 µM), for the others: top-dose activity change, negative = inhibition, hits mostly inhibitors | P. falciparum luciferase growth in erythrocytes, 48 h | hit rate 5.9% among 310,000 | AID 504832; further: potency means the concentration at half of the fitted maximal effect; on the % scale 0 is the no-effect control and ±100 the full control effect
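Growth was read as firefly luciferase luminescence after a 48 h, 37 C, 5% CO2 exposure of compounds to reporter-bearing P. falciparum cultures (0.1% parasitemia, 2% hematocrit final) in Albumax-supplemented RPMI 1640.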
HCMV antiviral – inhibitors of human cytomegalovirus. HFF cells, HCMV-luciferase reporter, 72 h; stronger effect = lower value. activity change, negative = inhibition, % at 57.5 µM. hit rate 4.5% among 410,000; in the data active means activity change below about -60%; inconclusive means no clear call, values can overlap the other calls; inactive means above about -39%; further: on the % scale 0 is the no-effect control and ±100 the full control effect
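Screen run at 2 compound doses on HFFs infected with reporter HCMV, MOI 1 PFU/cell. Luciferase activity from cell lysates at 72 h post infection gave inhibition relative to buffer-only and Salinomycin wells.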
Pf growth 96h – P. falciparum growth inhibition at 96 hours. hit rate 6.9% among 320,000. P. falciparum luciferase reporter growth, 96 h. Potency, µM (titrated, usually from 28.7 µM), without a hit: at the highest dose activity change, negative = inhibition, most hits filed as inhibitors. AID 504834; further: potency means the concentration at half of the fitted maximal effect; on the % scale 0 is the no-effect control and ±100 the full control effect
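P. falciparum expressing integrated firefly luciferase grown in erythrocytes (2% hematocrit, 0.05% parasitemia final) with compounds for 96 hours at 37 C, 5% CO2. Growth inhibition read as loss of luminescence after adding luciferase detection reagent.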
Cycloheximide cs – counter-screen hit for Shiga toxin inhibitors, cycloheximide; max response, %; AID 2314; hit rate 12% among 300,000; cell reporter, cycloheximide protein synthesis inhibition counterscreen; in the data active means max response mostly above about 13%, no sharp cut-off; inactive means mostly below about 14%; further: read at 38.3 µM for the half of the compounds with a filed dose; 0% is about no effect
Starred values were filed as active, the others as inactive; ? = inconclusive; . = no result given; [ ] = remark or other dose. Rows were chosen to be rich in hits. Some 21% of all compounds tested hit in one or more screens of this group. Unless noted, the call rests on the fitted dose curve; in most records, active means well fitted inhibition curve with a large enough effect; inconclusive means small, poorly fitted or top-dose-only effect, or another doubt; inactive means no such curve, though single readings can be large or run the other way.

SMILES | Shiga inhibitor | HCV inh | Pf growth 48h | HCMV antiviral | Pf growth 96h | Cycloheximide cs
COc1ccccc1Nc1nnc(SCC(=O)NC2CCCC2)s1 | . | 8% | 12µM* | -13 | 9.3µM* | .
O=C(CCc1ccc(S(=O)(=O)N2CCOCC2)cc1)Nc1nc(COc2ccccc2)cs1 | -17 | ? | 12µM* | -93* | . | 1
CC(C)NC(=O)c1cc(-c2ccc3c(c2)OCO3)on1 | 104* | 23% | 64% | 64 | ? | 26*
CCOc1ccc(NCc2cccn2-c2nnc(N3CCC(C(=O)NCCCN4CC(C)CC(C)C4)CC3)s2)cc1 (stereo not drawn) | 32 | ? | ? | -85* | 2% | 2
Cc1cc(C(=O)CN2C(=O)NC3(CCCc4ccccc43)C2=O)c(C)n1Cc1ccccc1 (stereo not drawn) | 20 | ? | . | 26 | 1.2µM* | 25*
Cc1cc(N)n(-c2ccc3ccccc3c2)n1 | 43* | ? | 58% | 147 | 259% | 18*
CCCCCn1c(NC(=O)c2ccco2)c(S(=O)(=O)c2ccc(C)cc2)c2nc3ccccc3nc21 | 2 | -12% | 5.2µM* | . | ? | 5
CCOc1ccc(OCC(=O)NCCS(=O)(=O)N2CCN(c3cccc(Cl)c3)CC2)cc1 | . | . | . | -14 | . | .
c1ccc(-c2cnc(CSc3ncnc4sccc34)o2)cc1 | 9 | 11µM* | -1% | 3 | 25% | 23
O=C1c2ccccc2S(=O)(=O)N1CC(O)COc1ccc(Cl)cc1 (stereo not drawn) | 38 | 13% | 10% | 13 | 6.6µM* | 9
CCCCCCc1cc2cc(C(=O)NC)c(=N)oc2cc1O | -5 | -29% | ? | -19 | 24% | -5
COc1cccc(/C=N/NC(=O)CNC(=O)COc2ccccc2)c1O | 32 | -7% | ? | 11 | -36% | 11
O=C(C1=C[C@@H](c2ccc3c(c2)OCO3)C[C@@H](OCc2ccc(CO)cc2)O1)N1CCOCC1 | -6 | -8% | -13% | -18 | ? | 1
CCOP(=O)(c1ccc(N(C)C)cc1)C(O)c1ccccc1F (stereo not drawn) | -11 | -13% | -5% | -15 | -22% | -3
Cc1sc2nc(SCC(=O)c3cc(C)n(CC4CCCO4)c3C)n(C(C)C)c(=O)c2c1C (stereo not drawn) | -5 | ? | ? | 16 | 8.3µM* | -5
COc1ccc2c(c1)CCC/C(C)=C/C(=O)c1ccccc1O2 | . | . | . | 3 | . | .
CNC[C@H](O)c1ccc(OC(=O)C(C)(C)C)c(OC(=O)C(C)(C)C)c1 | . | . | ? | . | 3.2µM* | .
CCOC(=O)c1c[nH][nH]c1=O | -5 | 14% | -8% | -29 | 26% | -3
CCc1ccc(NC(=S)/N=C(\N)Nc2nc(C)c3cc(CC)ccc3n2)cc1 | -3 | 16µM* | ? | -28 | ? | 9
CN(C)CC(C)(C)CNS(=O)(=O)c1ccc(Cl)s1 | -1 | 8% | ? | -29 | -2%[5.75 µM] | -2
O=C(CSc1nc2ccccc2o1)NCC(=O)c1ccccc1 | 11 | 1% | 19% | ? | -9% | 15
CC(C)=CC(=O)O[C@H]1[C@@H]2[C@H](C)C(=O)O[C@@H]2C[C@@H](C)[C@@H]2[C@@H](O)CC(=O)[C@]21C | -5 | 20% | 34% | ? | 24% | -7
CCCn1c(C2CCCN2c2nc(-c3cccc(Br)c3)cs2)nc2cc(Cl)c(Cl)cc21 (stereo not drawn) | -12 | -28% | 12µM* | -6 | 9.3µM* | 1
Nc1nnc(SCC(=O)N2CCc3ccccc32)n1-c1ccccc1 | 7 | ? | 1% | -18 | -3% | -1
COc1cc(/C=N/NC(=O)c2cc(O)cc(O)c2)ccc1OC(=O)c1ccccc1 | -7 | 17% | -20% | -13 | ? | -3
SMILES | Shiga inhibitor | HCV inh | Pf growth 48h | HCMV antiviral | Pf growth 96h | Cycloheximide cs
Cc1ccc(NC(=O)C2CCCN2C(=O)NCc2ccccc2)cc1 (stereo not drawn) | -20 | -7% | -8% | 30 | 72% | 1
C/C(N)=C(/C#N)C(=O)CSc1nc2ccccc2c(=O)n1Cc1ccc(F)cc1 | -3 | -19% | ? | 0 | ? | 7
Cc1ccc(C(=O)Nc2ccncc2)c(C)c1 | 18 | ? | -23% | ? | ? | 8.9*
CCN(CC)S(=O)(=O)c1ccc(C(=O)Nc2cc(S(=O)(=O)N3CCOCC3)ccc2O)cc1 | . | 6% | . | -17 | . | .
CN(C(=O)c1cccs1)C1(C)CCS(=O)(=O)C1 (stereo not drawn) | -12 | 10% | 22% | 9 | 10µM* | -2
COc1ccc(C2=NN(CCC(=O)NCc3cccs3)C(=O)CC2)cc1 | -6 | 1% | 4% | -3 | ? | -1
CN1CCN(P(=O)(c2ccccc2)c2nc3ccccc3s2)CC1 (stereo not drawn) | 0 | 13% | 1% | 23 | 13µM* | -1
CC(C)C[C@@H](C(=O)NC1CC1)N1C(=O)N2CCc3c([nH]c4ccccc34)[C@@]2(C)C1=O | -9 | -29% | ? | 14 | ? | -6
COc1cc2oc(=O)c(CC(=O)NCCc3ccccc3F)c(C)c2cc1OC | . | . | . | -11 | . | .
CCn1c(SCC(=O)N2CCc3ccccc32)nnc1-c1c[nH]c2ccccc12 | -11 | -8% | 9.3µM* | ? | . | -2
COC(=O)C(NS(=O)(=O)c1ccc(N2CCCC2=O)cc1)c1ccccc1 (stereo not drawn) | -29 | . | 12% | 5 | ? | 14
FC(F)Oc1ccc(-c2csc(=Nc3cccnc3)n2CC2CCCO2)cc1 (stereo not drawn) | 3 | 11µM* | ? | -76* | 13µM* | 2
Nc1c(Cl)cc(-c2csc(N3CCCC3c3nc4cc(Cl)c(N5CCCCC5)cc4n3CCOCCO)n2)cc1Cl (stereo not drawn) | . | ? | . | -8 | . | .
O=S(=O)(c1cc(Br)ccc1Br)N1CCC(c2noc3ccccc23)CC1 | . | . | . | -9 | . | .
COc1ccccc1OCCCn1cc(C=O)c2ccccc21 | 16 | 2% | 134% | 0 | -17% | 5
CC(C)(C)C(=O)Nc1ccc(S(=O)(=O)N2CCC(c3nc4ccccc4[nH]3)CC2)cc1 | . | 3% | 13µM* | -35 | 8.3µM* | .
CCCCNC(=O)NS(=O)(=O)c1ccc(C(=O)O)cc1 | -10 | . | . | . | . | -4
O=C(NC1CCCCC1)C(c1ccccc1)N1CCOCC1 (stereo not drawn) | -9 | 8% | 2% | -8 | 24% | -4
Cc1ccc(C)c(N2CCN(C(=O)CCc3nc(-c4ccccc4Br)no3)CC2)c1 | . | ? | . | 34 | . | .
Cc1ccc(C(=O)Nc2ccc3c(c2)OCCO3)cc1 | 47* | 0% | 203% | ? | 0% | 15
Nc1cc(Cl)c2nonc2c1[N+](=O)[O-] | 22 | 4.5µM* | -2% | -95* | 10% | -3
CCOc1ccc(NC(=O)c2cccnc2C(=O)O)cc1 | 18 | 6% | 51% | 52 | 4% | 18
COc1ccccc1-c1ccc(Nc2cccc(C(C)=O)c2)nn1 | 74* | 7.9µM* | 20% | 57 | 2% | 37*
Cc1nn(-c2ccccc2)c(Cl)c1/C=N/Nc1ccc(S(=O)(=O)Nc2ccccc2C(=O)O)cc1[N+](=O)[O-] | -9 | 3% | ? | 15 | ? | 7
O=C(Cn1cc(C(=O)COc2ccccc2)c2ccccc21)NCc1ccco1 | 52* | ? | -14% | 7 | 161% | 25*
